According to ChEMBL document CHEMBL4513135, “CO-ADD screening of IQOG CSIS (Spain) compounds”:
Several values for one entry are separate records, joined by “and”; a condition that tells them apart may be missing. Identical values can stand only once. Measured potencies and affinities stand elsewhere.

Legend:
Klebsiella pneumoniae = details: Concentration 32 ug.mL-1, ASSAY_TEST Inhibition of Bacterial Growth, detection method Absorption (OD600), MEDIA CAMHB, plate type 384well, NBS, CORNING #3640, time 18 hr
Candida albicans = details: 32 ug/mL
Cryptococcus neoformans = details: Concentration 32 ug.mL-1, ASSAY_TEST Inhibition of Fungal Growth, detection method Resazurin, Absorption (OD600-OD570), plate type 384well, NBS, CORNING #3640

With `CC1CC(=O)Nc2nc3c(c(N)c21)CCCC3` (configuration not stated) the Inhibition (Klebsiella pneumoniae) was 14.16%, the Inhibition (Candida albicans) was 2.93% and the Inhibition (Cryptococcus neoformans) was -54.55%.

For `O=C(N1[C@H]2CC[C@@H]1C(c1nnn[nH]1)C2)C(F)(F)F` (some centres not stated), the Inhibition (Klebsiella pneumoniae) was 13.67%, the Inhibition (Candida albicans) was 1.81% and the Inhibition (Cryptococcus neoformans) was -32.17%.

Compound `CCOC(=O)C1=C(C)OC(=O)CC1c1ccccc1` (configuration not stated) has an Inhibition (Klebsiella pneumoniae) of 8.11%, an Inhibition (Candida albicans) of 4.72% and an Inhibition (Cryptococcus neoformans) of -25.58%.

For `COc1ccc2c(c1)cc(C[N+](C)(C)C)n2C.[I-]`, the Inhibition (Klebsiella pneumoniae) was 16.42%, the Inhibition (Candida albicans) was 1% and the Inhibition (Cryptococcus neoformans) was -0.09%.

In the case of `O=C(CBr)NCc1ccccc1`, the Inhibition (Klebsiella pneumoniae) is reported as 15.98%, the Inhibition (Candida albicans) is reported as 10.2% and the Inhibition (Cryptococcus neoformans) is reported as 6.35%.

Compound `C#CCN1CCc2nc3nc(Cl)c(C#N)cc3c(N)c2C1` has an Inhibition (Klebsiella pneumoniae) of 7.38%, an Inhibition (Candida albicans) of 0.36% and an Inhibition (Cryptococcus neoformans) of -89.58%.

`CCOC(=O)C1=C(OC)OC(=O)CC1c1ccccc1` (configuration not stated) was tested, and the Inhibition (Klebsiella pneumoniae) was 18.96%, the Inhibition (Candida albicans) was 1.67% and the Inhibition (Cryptococcus neoformans) was -58.88%.

`N#CC(C#N)=Cc1ccc(Cl)cc1` was tested, and the Inhibition (Klebsiella pneumoniae) was 17.25%, the Inhibition (Candida albicans) was 0.02% and the Inhibition (Cryptococcus neoformans) was -1.11%.

`NNCCCc1c[nH]c2ccccc12.O=C(O)/C=C/C(=O)O` showed an Inhibition (Klebsiella pneumoniae) of 10.99%, an Inhibition (Candida albicans) of 1.63% and an Inhibition (Cryptococcus neoformans) of 4.26%.

`C#CCN(C)Cc1cc2cc(OC(=O)N(C)C)ccc2n1C` gave an Inhibition (Klebsiella pneumoniae) of -2.9%, an Inhibition (Candida albicans) of 3.66% and an Inhibition (Cryptococcus neoformans) of -26.57%.

In the case of `CNCc1cn(C)c2ccc(OC)cc12.Cl`, the Inhibition (Klebsiella pneumoniae) is reported as 11.42%, the Inhibition (Candida albicans) is reported as 1.37% and the Inhibition (Cryptococcus neoformans) is reported as -1.31%.

`Cc1ccc(S(=O)(=O)N2[C@H]3CC[C@@H]2CC3)cc1` gave an Inhibition (Klebsiella pneumoniae) of 13.85%, an Inhibition (Candida albicans) of 3.38% and an Inhibition (Cryptococcus neoformans) of -10.99%.

Compound `N#CCC(=O)c1ccccc1` has an Inhibition (Klebsiella pneumoniae) of 12.74%, an Inhibition (Candida albicans) of 10.4% and an Inhibition (Cryptococcus neoformans) of -3.25%.

Work on `CCOc1nc2nc(C)c(C(=O)O)cc2c(-c2ccccc2)c1C#N` yielded an Inhibition (Klebsiella pneumoniae) of 7.3%, an Inhibition (Candida albicans) of 1.34% and an Inhibition (Cryptococcus neoformans) of -54.07%.

With `Cc1ccc(C=C(C#N)C#N)cc1` the Inhibition (Klebsiella pneumoniae) was 9.23%, the Inhibition (Candida albicans) was 0.34% and the Inhibition (Cryptococcus neoformans) was -5.46%.

Work on `CCOC(=O)c1cc2cc(OC(=O)NC3CCN(Cc4ccccc4)CC3)ccc2[nH]1` yielded an Inhibition (Klebsiella pneumoniae) of 1.99%, an Inhibition (Candida albicans) of 0.56% and an Inhibition (Cryptococcus neoformans) of -41.14%.

For `Cc1ccccc1C=C(C#N)C#N`, the Inhibition (Klebsiella pneumoniae) was -3.33%, the Inhibition (Candida albicans) was -0.55% and the Inhibition (Cryptococcus neoformans) was -4.61%.

For `C#CCN1CCc2nc3nc(OC)c(C#N)cc3c(N)c2C1`, the Inhibition (Klebsiella pneumoniae) was 9.96%, the Inhibition (Candida albicans) was 0.5% and the Inhibition (Cryptococcus neoformans) was -73.36%.

Work on `C#CCN(C)Cc1cc2cc(OCc3ccc(OC(=O)N(C)C)c4ncccc34)ccc2n1C` yielded an Inhibition (Klebsiella pneumoniae) of -0.57%, an Inhibition (Candida albicans) of 1.92% and an Inhibition (Cryptococcus neoformans) of -64.25%.

Work on `Nc1c2c(nc3ccccc13)CCN(Cc1ccccc1)C2` yielded an Inhibition (Klebsiella pneumoniae) of 4.75%, an Inhibition (Candida albicans) of -0.35% and an Inhibition (Cryptococcus neoformans) of -78.39%.

`CN1CC=C(c2cccn2C)CC1` gave an Inhibition (Klebsiella pneumoniae) of 7.84%, an Inhibition (Candida albicans) of 3.67% and an Inhibition (Cryptococcus neoformans) of -4.6%.

Compound `COc1ccc(C=C(C#N)C#N)cc1OC` has an Inhibition (Klebsiella pneumoniae) of 6.42%, an Inhibition (Candida albicans) of 0.87% and an Inhibition (Cryptococcus neoformans) of -1.94%.

`Cl.ClCCN1CCCCC1` gave an Inhibition (Klebsiella pneumoniae) of 11.31%, an Inhibition (Candida albicans) of 4.96% and an Inhibition (Cryptococcus neoformans) of -9.27%.

`NNC(=O)c1cn(Cc2ccccc2)c2ccccc12` showed an Inhibition (Klebsiella pneumoniae) of 10.74%, an Inhibition (Candida albicans) of 0.77% and an Inhibition (Cryptococcus neoformans) of 3.84%.

In the case of `Nc1c2c(nc3c1C(c1ccccc1)CC(=O)N3)CCCC2` (configuration not stated), the Inhibition (Klebsiella pneumoniae) is reported as 11.64%, the Inhibition (Candida albicans) is reported as 1% and the Inhibition (Cryptococcus neoformans) is reported as -63.29%.

In the case of `OCC(Cc1cnc[nH]1)NCc1ccccc1` (configuration not stated), the Inhibition (Klebsiella pneumoniae) is reported as 4.01%, the Inhibition (Candida albicans) is reported as 0.31% and the Inhibition (Cryptococcus neoformans) is reported as 1.68%.

Compound `C#CCN1CCc2nc3ncccc3c(N)c2C1.Cl` has an Inhibition (Klebsiella pneumoniae) of 8.58%, an Inhibition (Candida albicans) of 2.69% and an Inhibition (Cryptococcus neoformans) of -56.71%.

`C#CCN1CCc2nc(N)c(C#N)c(-c3ccccc3)c2C1` was tested, and the Inhibition (Klebsiella pneumoniae; 32 ug/mL) was 13.26% and 8.28%, the Inhibition (Candida albicans) was 1.84% and 1.59% and the Inhibition (Cryptococcus neoformans; 32 ug/mL) was -44.69% and -39.47%.

With `CCOC(=O)c1cn(Cc2ccccc2)c2ccccc12` the Inhibition (Klebsiella pneumoniae) was 3.42%, the Inhibition (Candida albicans) was -1.33% and the Inhibition (Cryptococcus neoformans) was -2.24%.

`NNC(=O)c1cccnc1` [NICOTINIC ACID HYDRAZIDE] gave an Inhibition (Klebsiella pneumoniae) of 3.91%, an Inhibition (Candida albicans) of 1.56% and an Inhibition (Cryptococcus neoformans) of -4.91%.

With `COc1cc(C2C(C#N)=C(N)Oc3c2ccc2ccccc32)cc(OC)c1OC` (configuration not stated) the Inhibition (Klebsiella pneumoniae) was 3.14%, the Inhibition (Candida albicans) was -0.44% and the Inhibition (Cryptococcus neoformans) was -3.68%.

With `Cc1nc(N)c(C#N)cc1C(=O)O` the Inhibition (Klebsiella pneumoniae) was -3.56%, the Inhibition (Candida albicans) was 1.23% and the Inhibition (Cryptococcus neoformans) was -34.98%.

Work on `N#Cc1cc(C#N)c(N2C3CCC2CC3)nc1N` yielded an Inhibition (Klebsiella pneumoniae) of -5.68%, an Inhibition (Candida albicans) of 3.02% and an Inhibition (Cryptococcus neoformans) of -1.32%.

Compound `C#CCN(C)Cc1cc2cc(OCCCC3CCN(Cc4ccc(OC(=O)N(C)C)c5ncccc45)CC3)ccc2n1C` has an Inhibition (Klebsiella pneumoniae) of 4.78%, an Inhibition (Candida albicans) of 5.51% and an Inhibition (Cryptococcus neoformans) of -77.63%.

Work on `Cl.ClCCN1CCCC1` yielded an Inhibition (Klebsiella pneumoniae) of 3.45%, an Inhibition (Candida albicans) of 5.34% and an Inhibition (Cryptococcus neoformans) of -1.83%.

With `CN1CC=C(c2cccn2C)CC1.Cl` the Inhibition (Klebsiella pneumoniae) was 8.46%, the Inhibition (Candida albicans) was 3.38% and the Inhibition (Cryptococcus neoformans) was -2.75%.

`CN(C)C(=O)Oc1ccc(CCl)c2cccnc12` gave an Inhibition (Klebsiella pneumoniae) of 13.45%, an Inhibition (Candida albicans) of 4.55% and an Inhibition (Cryptococcus neoformans) of -46.72%.

With `CCOC(=O)C1=C(C)NC(=O)CC1c1ccccc1` (configuration not stated) the Inhibition (Klebsiella pneumoniae) was 18.92%, the Inhibition (Candida albicans) was 2.43% and the Inhibition (Cryptococcus neoformans) was -58.04%.

Work on `[N-]=[N+]=NCC(=O)c1ccc(Br)cc1` yielded an Inhibition (Klebsiella pneumoniae) of 7.99%, an Inhibition (Candida albicans) of 3.1% and an Inhibition (Cryptococcus neoformans) of -9.49%.
